Source: PubChem BioAssay AID881 (National Center for Advancing Translational Sciences (NCATS), 2007)
The campaign covered roughly 110,000 compounds. About 610 (0.55%) were called active. Where a call stands in place of a potency, no number is given. About 3% were inconclusive and are not listed. Calls come from the whole dose curve; as a rule, active = well fitted inhibition curve with a large enough effect; inconclusive = small, poorly fitted or top-dose-only effect; inactive = no such curve, though single readings can be large or run the other way. This excerpt belongs to a sample that is enriched for actives.

Molecular target: Polyunsaturated fatty acid lipoxygenase ALOX15B (Homo sapiens) (UniProt O15296)
Assay: qHTS Assay for Inhibitors of 15-hLO-2 (15-human lipoxygenase 2); note: nearly all actives have a fitted effect of over 60% in size
Settings: purified 15hLO-2, xylenol orange hydroperoxide absorbance; series mostly up to 0.0915 µM
From the text: Assay Overview: NIH Molecular Libraries Screening Centers Network [MLSCN] NIH Chemical Genomics Center [NCGC] MLSCN Grant: MH081283-01A1 PI Name: Holman, T.R., University of California, Santa Cruz Human lipoxygenase 15hLO-2 is a member of the closely related lipoxygenase family of enzymes which catalyze the site-specific oxidation of arachidonic acid to various hormone precursor molecules and as such is a candidate for drug development in a variety of disease areas, such as cancer and inflammation. Inhibition of 15hLO-2 activity was screened by utilizing arachidonic acid as a substrate. The extent of hydroperoxide product formation was measured by a secondary chromogenic reaction in which xylenol orange (XO, Sigma-Aldrich, cat. number 39,818-7) reacts with the ferric ions produced from the reaction between the hydroperoxide and ferrous ions. The Fe(III)-XO complex is characterized with red-shifted absorbance at 560 nm. A purified preparation of human 15hLO-2 was supplied by Professor Ted Holman, University of California, Santa Cruz.
Assay Protocol: Buffer: 25 mM Hepes pH 7.5, 0.01% Triton X-100. Reagents/Controls: Buffer in columns 3 and 4 as negative control (no enzyme). Substrate solution: 45 uM arachidonic acid (Sigma-Aldrich, St. Louis, MO) final concentration dispensed throughout the plate. Enzyme: 50 nM 15hLO-2 final concentration in columns 1, 2, 5-48. Column 1 is neutral (100% activity). Column 2 contained pin-transferred titration of NDGA (nordihidroguaiaretic acid, Sigma-Aldrich, N 5023, top concentration 10 mM in DMSO, then 1:2 dilution in duplicate). (Dilution factor: 23 nL into 4 uL.) Chromogenic detection reagent (divalent iron/xylenol orange, Fe-XO): 200 uM xylenol orange plus 300 uM ferrous ammonium sulfate prepared freshly in 50 mM sulfuric acid. Assay Steps: Three uL of enzyme were dispensed to 1536-well Greiner black clear bottom plates. Compounds and controls (23 nL) were transferred via Kalypsys PinTool. The plates were incubated for 15 min at room temperature, and then 1 uL of substrate solution was added to start the reaction. After room temperature incubation for 90 minutes, 4 uL of Fe-XO solution was added to each well followed by a short spin (1000 rpm, 15 sec) and the plates were then incubated for 30 min. The absorbance at 405 and 573 nm were measured using ViewLux (Perkin-Elmer) High-throughput CCD imager and absorbance protocol settings. The 573-to-405 absorbance ratio was used to compute reaction progress.
Potency is the fitted concentration of half-maximal effect.

Polyunsaturated fatty acid lipoxygenase ALOX15B (Homo sapiens), sequence (O15296 whole entry, looked up): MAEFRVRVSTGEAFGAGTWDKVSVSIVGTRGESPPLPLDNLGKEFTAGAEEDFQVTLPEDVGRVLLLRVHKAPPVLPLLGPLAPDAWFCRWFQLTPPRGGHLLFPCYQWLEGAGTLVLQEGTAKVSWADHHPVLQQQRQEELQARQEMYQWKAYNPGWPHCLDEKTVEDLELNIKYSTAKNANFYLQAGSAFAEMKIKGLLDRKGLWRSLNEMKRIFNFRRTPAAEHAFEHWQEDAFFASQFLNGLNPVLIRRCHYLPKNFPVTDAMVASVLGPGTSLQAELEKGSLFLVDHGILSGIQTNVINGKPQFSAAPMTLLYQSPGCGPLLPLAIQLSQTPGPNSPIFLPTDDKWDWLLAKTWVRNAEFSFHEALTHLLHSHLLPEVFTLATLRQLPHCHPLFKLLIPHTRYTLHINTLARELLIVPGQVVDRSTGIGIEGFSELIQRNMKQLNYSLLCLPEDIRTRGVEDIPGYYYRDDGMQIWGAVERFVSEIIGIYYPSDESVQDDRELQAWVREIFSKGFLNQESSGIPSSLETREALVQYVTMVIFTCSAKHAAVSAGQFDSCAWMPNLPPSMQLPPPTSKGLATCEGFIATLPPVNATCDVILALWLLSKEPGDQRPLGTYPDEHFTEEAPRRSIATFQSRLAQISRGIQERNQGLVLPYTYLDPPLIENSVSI

Question: `COc1ccccc1-c1[se]c2ccccc2c1I` was tested. Which Potency did it give?
Answer: inactive

Question: `COC(=O)c1ccc2[se]c(CC3CCCCC3)c(I)c2c1` was tested. Which Potency did it give?
Answer: inactive

Question: For `CC(C)CC(C)Nc1ccc(Nc2ccccc2)cc1` (stereo not given), which Potency is on record?
Answer: 1.58 µM (active)

Question: Which Potency does the source give for `N#CC(C#N)=Cc1cc(O)c(O)c([N+](=O)[O-])c1` here?
Answer: inactive

Question: How did the Potency turn out when `Clc1ccc(C(c2ccc(Cl)cc2)n2cc[n+](C[C@@H](OCc3ccc(Cl)cc3Cl)c3ccc(Cl)cc3Cl)c2)cc1` was run?
Answer: 25.1 µM (active)

Question: How did the Potency turn out when `CC(=O)NC(=O)NC(C)Cc1ccccc1` (stereo not given) was run?
Answer: inactive

Question: With `CN(C)[C@@H]1C(=O)C(C(N)=O)=C(O)[C@@]2(O)C(=O)C3=C(O)c4c(O)cccc4[C@@](C)(O)C3CC12` (stereo not given in full) as the molecule, how does the Potency read?
Answer: inactive

Question: With `CC(C)(O)c1[se]c2ccccc2c1I` as the molecule, how does the Potency read?
Answer: inactive

Question: How did the Potency turn out when `CCCCCCCCc1[se]c2ccccc2c1Br` was run?
Answer: inactive

Question: For `CC(C)(O/N=C(\C(=O)N[C@@H]1C(=O)N2C(C(=O)[O-])=C(C[n+]3ccccc3)CS[C@@H]12)c1csc(N)n1)C(=O)O`, which Potency is on record?
Answer: inactive
